In the library only some 1% were active in any assay of this set; here they are far more common.
APEX1 inh = inhibitors of human APE1 endonuclease; actives 0.35% (n = 350,000); P27695; recombinant APE1, TAMRA/BHQ-2 abasic DNA cleavage fluorescence; Potency, µM (top dose mostly 65.8 µM), without a hit: at the top dose activity change, negative = inhibition, most hits filed as inhibitors;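 also: plate controls were vehicle for no effect and reference inhibitor for full effect; nearly all actives have a fitted effect of over 55% in size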
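0.75 nM APE1 + cpd, 15 min RT; start w/ 50 nM TAMRA/BHQ-2 THF-abasic dsDNA; kinetic fluor 525/598 nm ×3 reads @60 s; Δ(read3−read1); normalized to DMSO and NSC13755 control wells.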
BLM helicase inh = blocks DNA unwinding by human BLM helicase | P54132 | recombinant BLM DNA unwinding, fluorescence dequenching | Potency, µM (doses to about 56.1 µM), for inactives: at the top dose activity change, negative = inhibition, most hits filed as inhibitors | actives 0.2% (n = 350,000) | AID 2528;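 also: plate controls were vehicle for no effect and no enzyme for full effect; nearly all actives have a fitted effect of over 35% in size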
WRN inhibitor = WRN helicase (human) inhibition. WRN helicase unwinding, fluorescent forked duplex, kinetic. Potency, µM (titrated, usually from 114 µM), inactives show top-dose activity change, negative = inhibition, actives largely listed as inhibitors. actives 0.46% (n = 360,000). AID 651768; also: nearly all actives have a fitted effect of over 55% in size
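WRN at 20 nM final preincubated with compound 15 min at room temperature; reaction started with 100 nM fluorophore/quencher forked duplex oligonucleotide and 2 mM ATP final. Unwinding followed kinetically by red fluorescence (ex 525, em 598 nm).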
FEN1 inhibitor = blocks human flap endonuclease 1 | Recombinant FEN1 flap cleavage, fluorescence, 15 min | Potency, µM (top dose mostly 114 µM), inactives show at the top dose activity change, negative = inhibition, actives largely listed as inhibitors | actives 0.35% (n = 390,000) | AID 588795; also: nearly all actives have a fitted effect of over 65% in size
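FEN1 at 10 nM preincubated with compounds 15 min at room temperature, then flap DNA substrate added at 50 nM final. Signal read at 0 and 15 min; concentration-response fitted with four-parameter Hill equation.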
RECQ1 inh = RECQ1 (human) helicase inhibition. Potency, µM (top dose mostly 57.3 µM), without a hit: at the top dose activity, negative = inhibition, actives largely listed as inhibitors. P46063. RECQ1 DNA unwinding, red fluorescence kinetic read. actives 0.54% (n = 240,000);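 also: plate controls were vehicle for no effect and no enzyme for full effect; nearly all actives have a fitted effect of over 30% in size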
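RECQ1T1 50 nM; forked duplex (20 bp + 30-nt ss tails) 200 nM, ATP 2 mM final; pH 8.0, 2 mM MgCl2, 2.5 ug/ml poly(dI-dC); 15 min compound preincubation; discontinuous kinetic read over 2 h at RT.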
L3MBTL1 block = L3MBTL1 (human) inhibition | AID 485360 | AlphaScreen L3MBTL1–H3K9me1 peptide binding | Potency, µM (titrated, usually from 57.1 µM), without a hit: at the top dose activity, negative = inhibition, actives largely listed as inhibitors | Q9Y468 | actives 0.66% (n = 230,000); also: nearly all actives have a fitted effect of over 60% in size
Target sequence (Q9Y468 whole entry, looked up): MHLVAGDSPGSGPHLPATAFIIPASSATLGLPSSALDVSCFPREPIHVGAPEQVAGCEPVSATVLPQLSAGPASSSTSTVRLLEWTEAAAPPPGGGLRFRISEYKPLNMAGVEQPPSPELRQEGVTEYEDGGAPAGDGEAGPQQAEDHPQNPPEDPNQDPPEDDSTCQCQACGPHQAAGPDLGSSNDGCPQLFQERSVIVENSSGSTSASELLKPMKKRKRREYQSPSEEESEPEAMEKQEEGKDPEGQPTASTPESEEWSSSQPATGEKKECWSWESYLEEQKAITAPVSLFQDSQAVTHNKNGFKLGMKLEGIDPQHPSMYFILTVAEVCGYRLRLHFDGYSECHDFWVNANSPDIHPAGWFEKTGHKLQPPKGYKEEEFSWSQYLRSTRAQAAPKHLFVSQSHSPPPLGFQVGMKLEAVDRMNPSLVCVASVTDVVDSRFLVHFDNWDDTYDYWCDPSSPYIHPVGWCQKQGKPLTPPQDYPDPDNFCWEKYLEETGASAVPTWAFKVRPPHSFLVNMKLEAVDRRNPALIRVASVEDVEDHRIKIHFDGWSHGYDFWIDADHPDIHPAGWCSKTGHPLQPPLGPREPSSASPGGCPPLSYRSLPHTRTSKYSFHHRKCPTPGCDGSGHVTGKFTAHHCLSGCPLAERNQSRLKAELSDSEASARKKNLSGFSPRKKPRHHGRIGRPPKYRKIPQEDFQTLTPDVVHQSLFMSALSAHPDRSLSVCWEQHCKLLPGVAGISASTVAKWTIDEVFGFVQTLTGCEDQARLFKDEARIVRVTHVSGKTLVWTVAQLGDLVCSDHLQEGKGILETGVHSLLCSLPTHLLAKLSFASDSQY
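AlphaScreen assay: L3MBTL1 (50 nM final) was preincubated 30 min at room temperature with biotinylated H3(1-15)K9me1 peptide (75 nM final), then 30 min with library compounds; streptavidin donor and nickel chelate acceptor beads (10 ug/mL final) added, 30 min dark.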
* = called active by the depositor; i = inactive; u = inconclusive; x = no result shown; [ ] = remark or other dose. Calls follow the shape of the dose curve; as a rule, active = well fitted curve in the direction sought with a large enough effect; inconclusive = small, poorly fitted or top-dose-only effect, or another doubt; inactive = no such curve, though single readings can be large; an effect the other way counts as inactive or inconclusive. Unless noted, % is scaled to controls: 0 for no effect and ±100 for the full control effect; potency is read from the fitted curve at half-maximal effect.

SMILES	APEX1 inh	BLM helicase inh	WRN inhibitor	FEN1 inhibitor	RECQ1 inh	L3MBTL1 block
N#CC(C#N)=C1C=CC=CN1/C(=C\c1ccco1)C(=O)c1ccc(-c2ccccc2)cc1	-2%	-13%	-26%	-3%	-9%	-26%
CCOc1ccc(CNC(=O)c2cc3c(=O)oc4ccc(C)cc4c3s2)cc1	x	-4%	x	-5%	x	x
CC(C)n1c(=S)[nH]c2c1c(=O)[nH]c(=O)n2C	0%	3%	89µM*	14%	-7%	-6%
COc1ccccc1N1C(=O)c2cccnc2C1=O	25%	-3%	12%	-4%	x	-5%
O=C(Nc1cccc(C(=O)N2CCOCC2)c1)C1CC1	x	x	3%	-8%	x	x
CC1(C(=O)Nc2cccc(NS(C)(=O)=O)c2)CCN1CCc1ccccc1 (stereo not given)	x	x	-8%	x	x	x
O=C(O)c1ccc(/C=N/NC(=O)c2cc3ccccc3cc2O)cc1	-2%	x	u	u	x	32µM*
CN(C)c1ccc(C(I)C(I)c2ccnc3ccccc23)cc1 (stereo not given)	x	x	x	79µM*	x	x
NC(=Nc1ccc(N)cc1)C(N)=Nc1ccc(N)cc1	0%	-1%	2%	-23%	i	32µM*
CCN1/C(=C/C(C)=C/c2sc3ccccc3[n+]2CC)Sc2ccccc21	-14%	u	18µM*	7.1µM*	13µM*	x
O=[N+]([O-])c1ccc(O)c(/C=N/Nc2nn[nH]n2)c1	0%	1%	-7%	4%	-5%	14µM*
COc1ccc2c(c1)Cc1sc(NC(C)=O)nc1-2	-5%	-11%	-5%	-11%	11%	4%[11.4 µM]
CCOC(=O)c1cc(-c2ccc(/C=N\n3cnnc3)o2)ccc1Cl	22%	1%	-7%	-8%	-7%	-3%
COC(=O)c1cc2sc(Cl)cc2n1Cc1c(C)cc(C)cc1C	x	-4%	x	2%	x	x
N#Cc1nccnc1S(=O)(=O)c1cccs1	0%	-8%	50µM*	4%	-5%	-6%
O=C(N[C@@H]1C/C=C\C[C@@H](CC(=O)N(CCO)Cc2ccccc2)C(=O)NCCOC1=O)OCC1c2ccccc2-c2ccccc21	24µM*	x	-29%	0%	x	-6%
Cc1ccc(C(=O)N/N=C/c2ccc(-c3ccccc3[N+](=O)[O-])o2)cn1	-1%	-21%	-28%	-20%	-10%	19%
CC1(C)C2CCC(C2)C1(C)N=C1OC(CCl)CS1 (stereo not given)	-3%	4.5µM*	0%	12%	1%	18%
O=C(CCN1C(=O)/C(=C\c2ccco2)SC1=S)Nc1ccc(C(=O)O)c(O)c1	u	-8%	50µM*	18µM*	x	x
CCCC(=O)N1CCN(c2nc3ccc(Br)cc3s2)CC1	3%	-2%	3%[11.6 µM]	25µM*	x	x
Cn1c(=O)c(Nc2ccc(O)cc2)c2c3c(cccc31)C(=O)c1ccccc1-2	8%	u	u	u	1%	25µM*
CCN(CC)S(=O)(=O)c1cccc(C(=O)N/N=C(\C)c2ccc(O)cc2O)c1	-6%	-3%	-18%	-3%	i	14µM*
CCOC(=O)C1=C(O)/C(=C\c2ccc(CNC(=O)C(=O)Nc3ccccc3)o2)N=C1C	2%	35µM*	u	-17%	-1%	x
Cn1c2cc(B(O)O)sc2c2cnn(Cc3ccc(F)cc3F)c(=O)c21	13µM*	x	x	x	x	-1%
N#Cc1ccccc1NC(=O)c1cc2c(=O)n3ccccc3nc2s1	x	-9%	x	42%	x	x
SMILES	APEX1 inh	BLM helicase inh	WRN inhibitor	FEN1 inhibitor	RECQ1 inh	L3MBTL1 block
c1cc(N2CCCCC2)nc(N2CCCCC2)n1	x	x	7%	-7%	x	x
CN1CCc2cc(O)c(O)cc2C1Cc1ccc(O)c(O)c1 (stereo not given)	-5%	-7%	x	x	8%	x
CC(C)CC(=O)Nc1ncc([N+](=O)[O-])s1	-19%	-12%	-7%[11.6 µM]	1%	-7%	x
Oc1c(Br)cc(/C=N/n2c(-c3ccccc3)n[nH]c2=S)c(Br)c1O	0.42µM*	0.79µM*	x	x	x	0.79µM*
CSc1ccccc1C(=O)N1CCN(S(=O)(=O)c2sc(C(=O)O)c(C)c2C(=O)O)CC1	20%	x	-15%	-6%	x	-10%
CCCC1=Nc2cc(C(=O)NCCc3ccccc3)ccc2Sc2ccc(C)cc21	x	-7%	x	79µM*	x	x
Cn1cc(S(=O)(=O)c2ccccc2)c(=O)c2cc(F)c(N3CCN(c4ccc(F)cc4)CC3)cc21	x	2%	x	-8%	x	x
C[N+](C)(C)c1ccc(/C=C/c2ccnc3ccccc23)cc1	x	x	x	45µM*	x	x
C/C(=N/NC(=O)CSCc1ccc(Cl)cc1)c1cccc(NC(=O)c2ccccc2)c1	u	-4%	-9%	-13%	i	x
O=C(CCCN1C(=O)/C(=C\c2ccco2)SC1=S)Nc1ccc2ccccc2c1	-11%	-25%	0%	-4%	-19%	-13%
CN1CCN(C(=O)c2cccc3c(-c4ccc(F)c(F)c4)coc23)CC1	x	x	-3%	x	x	x
CC(=O)Nc1c(Cl)cc(Cl)c2c1Cc1cc(Cl)ccc1-2	x	x	3%	1%	x	x
O=C(O)c1ccc(N/N=C/c2ccc(-c3cc(Cl)ccc3Cl)o2)cc1	u	-15%	-31%	79µM*	-21%	x
O=C(/C=C/c1ccc(O)c(O)c1)OCCc1ccccc1	u	-10%	-21%	-5%	-18%	x
CCCCCC(=O)Nc1cc(S(=O)(=O)O)cc2cc(S(=O)(=O)O)cc(O)c12	x	x	6.3µM*	10µM*	x	x
CN(C)c1cc2c(c(N(C)C)c1)C(=O)c1ccccc1C2=O	-6%	-5%	-17%	-10%	-2%	18µM*
COc1ccc2oc(C(=O)Nc3nc(-c4ccccn4)cs3)c(C)c2c1	7%	x	-19%	-4%	x	25µM*
Cc1cc(N)ccc1N1CCCC1	2%	-16%	50µM*	40µM*	-21%	-14%
CCC1(O)CC2CN(CCc3c([nH]c4ccccc34)[C@@](C(=O)OC)(c3cc4c(cc3OC)N(C)C3[C@]45CCN4CC=C[C@@](CC)([C@@H](OC(C)=O)[C@]3(O)C(=O)OC)[C@H]45)C2)C1 (stereo not given in full)	-1%	x	x	x	14µM*	x
O=C(O)c1ccc(COc2ccccc2/C=C2\NC(=O)N(Cc3ccccc3)C2=O)cc1	u	-6%	-14%	u	17%	4%

Screens as filed in PubChem.
